For orientation: Inhibition means the drop in the measured response relative to a control, in per cent.

Among the data in ChEMBL document CHEMBL4513146, “CO-ADD screening of Karazin Kharkiv National University (Ukraine) compounds” are Inhibition values, retold here.

Structures are written as SMILES. Potency and affinity values are given separately.

One assay concerns Klebsiella pneumoniae. The settings on record: Concentration 32 ug.mL-1;; ASSAY_TEST Inhibition of Bacterial Growth; detection method Absorption (OD600); MEDIA CAMHB; plate type 384well; NBS; CORNING #3640; time 18 hr.
For another assay, the system named is Candida albicans. The settings on record: Concentration 32 ug.mL-1; ASSAY_TEST Inhibition of Fungal Growth; detection method Absorption (OD530).
The next assay has as its system Cryptococcus neoformans. The settings on record: Concentration 32 ug.mL-1; ASSAY_TEST Inhibition of Fungal Growth; detection method Resazurin; Absorption (OD600-OD570); plate type 384well; NBS; CORNING #3640. (In general: Alamar Blue is a resazurin reagent that responds to reducing activity.)

For `CCc1nnc2c(S(=O)(=O)N(Cc3cccc(F)c3)c3ccc(C)c(C)c3)cccn12`, the figures for the Inhibition in the assay on Klebsiella pneumoniae, in the assay on Candida albicans and in the assay with Cryptococcus neoformans were 12.58%, 3.78% and -9.15%, respectively.

Consider `COC(=O)c1ccc(CN(c2ccc(F)cc2)S(=O)(=O)c2cccn3c(C)nnc23)o1`, for which the figures for the Inhibition with Klebsiella pneumoniae, in the assay on Candida albicans and with Cryptococcus neoformans were 11.43%, 3.23% and -7.89%, respectively.

Turning to `COC(=O)c1cccc(NC(=O)Cn2nc3c(N4CCCCCC4)nccn3c2=O)c1`, the Inhibition with Klebsiella pneumoniae is recorded as 3.15%; with Candida albicans, 2.05%; in the assay with Cryptococcus neoformans, -12.46%.

On to `COc1ccc(N(Cc2cccc(Cl)c2)S(=O)(=O)c2ccc3nncn3c2)cc1`, for which the Inhibition with Klebsiella pneumoniae is 12.52%; in the assay on Candida albicans, 3.54%; with Cryptococcus neoformans, -3.69%.

In the case of `COc1cccc(CN(c2ccc(F)c(F)c2)S(=O)(=O)c2cccn3c(C)nnc23)c1`, the Inhibition in the assay with Klebsiella pneumoniae is reported as 13.94%; in the assay with Candida albicans it was -0.28%; with Cryptococcus neoformans, -8.71%.

On to `Cc1ccc(Cl)cc1NC(=O)CSc1nnc2n(CC3CCCO3)c(=O)c3sccc3n12` (stereo not given), for which the Inhibition in the assay on Klebsiella pneumoniae is listed as 10.58%; in the assay with Candida albicans it was -1.49%; in the assay on Cryptococcus neoformans it was -15.54%.

Take `Cc1ccc(C)c(NC(=O)Cn2nc3n(C)c(=O)c4c(c(-c5ccccc5)cn4C)n3c2=O)c1`: the values for the Inhibition with Klebsiella pneumoniae, in the assay on Candida albicans and with Cryptococcus neoformans were -7.88%, 1.95% and -9.34%, respectively.

As for `COc1ccc(CCn2c(=O)c3sccc3n3c(=O)n(Cc4ccccc4Cl)nc23)cc1OC`, the results for the Inhibition with Klebsiella pneumoniae, with Candida albicans and with Cryptococcus neoformans were 5.53%, -1.24% and -27.91%, respectively.

With `O=C(Cn1nc2ccc(Sc3ccccc3)nn2c1=O)Nc1ccc(Cl)cc1`, the Inhibition is on record as 9.24% with Klebsiella pneumoniae, 8.96% in the assay on Candida albicans and -7.55% in the assay on Cryptococcus neoformans.

As for `CCOC(=O)N1CCN(C(=O)CCc2nnc3c4cc(-c5ccc(F)cc5)nn4ccn23)CC1`, the Inhibition in the assay on Klebsiella pneumoniae is on record as 12.38%; with Candida albicans it was 2.97%; in the assay on Cryptococcus neoformans, -14.63%.

As for `O=C(CSc1nnc2c(=O)n(-c3ccccc3)ccn12)Nc1cccc(F)c1`, the Inhibition with Klebsiella pneumoniae was 2%; in the assay with Candida albicans, 7.33%; with Cryptococcus neoformans, -21.7%.

Regarding `COc1ccccc1-n1ccn2c(=O)n(Cc3ccc(F)cc3Cl)nc2c1=O`, the Inhibition in the assay with Klebsiella pneumoniae is recorded as 1.73%; with Candida albicans, 3.67%; in the assay with Cryptococcus neoformans, -6.11%.

With `Cc1ccc(-c2ccc3nn(Cc4cc(F)cc(F)c4)c(=O)n3n2)cc1C`, the Inhibition in the assay with Klebsiella pneumoniae is listed as 3.15%; in the assay on Candida albicans it was 0.47%; in the assay on Cryptococcus neoformans, -8.58%.

Take `COCCCNC(=O)CSc1nnc2c(=O)n(Cc3ccccc3)ccn12`: the Inhibition in the assay on Klebsiella pneumoniae is on record as 17%; with Candida albicans, 2.41%; in the assay with Cryptococcus neoformans it was -23.49%.

`O=C(Cn1nc2c(N3CCOCC3)nccn2c1=O)Nc1ccccc1Br`: the Inhibition was 13.49% with Klebsiella pneumoniae, 4.41% in the assay on Candida albicans and -7.57% in the assay with Cryptococcus neoformans.

In the case of `O=C(Cn1nc2c(N3CCOCC3)nccn2c1=O)NCc1cccc(C(F)(F)F)c1`, the figures for the Inhibition in the assay on Klebsiella pneumoniae, with Candida albicans and in the assay with Cryptococcus neoformans were 8.39%, 5.12% and -4.87%, respectively.

`COc1cc(NC(=O)Cn2nc3ccc(-c4ccc(C)c(C)c4)nn3c2=O)cc(OC)c1`: the values for the Inhibition in the assay on Klebsiella pneumoniae, in the assay on Candida albicans and in the assay on Cryptococcus neoformans were 2.14%, 14.91% and -15.3%, respectively.

For the molecule `COc1ccc(NC(=O)Cn2nc3cc(C)nc(Nc4ccc(F)cc4)n3c2=O)cc1F`, the Inhibition in the assay on Klebsiella pneumoniae is on record as 11.33%; in the assay on Candida albicans, 2.69%; with Cryptococcus neoformans it was -3.63%.

`O=C(Cn1nc2c3cc(-c4ccc(F)cc4)nn3ccn2c1=O)Nc1ccc2c(c1)OCCO2`: the figures for the Inhibition in the assay with Klebsiella pneumoniae, with Candida albicans and in the assay with Cryptococcus neoformans were 11.81%, 2.29% and -25.22%, respectively.

`Cc1ccc2c(c1)N(C(=O)Cn1nc3ccc(SCc4ccc(Cl)cc4)nn3c1=O)CCO2`: the Inhibition in the assay with Klebsiella pneumoniae is reported as 7.49%; with Candida albicans, 29.58%; in the assay with Cryptococcus neoformans, -22.86%.

In the case of `Cc1ccc(-c2cc3c4nn(CC(=O)Nc5ccc(F)cc5Cl)c(=O)n4ccn3n2)cc1`, the Inhibition is 2.7% in the assay on Klebsiella pneumoniae, 1.88% in the assay with Candida albicans and -28.25% in the assay on Cryptococcus neoformans.

With `CCOC(=O)c1ccc(NC(=O)Cn2nc3c4cc(-c5ccc(C)c(C)c5)nn4ccn3c2=O)cc1`, the results for the Inhibition in the assay with Klebsiella pneumoniae, in the assay on Candida albicans and in the assay on Cryptococcus neoformans were 1.25%, 1.14% and -10.15%, respectively.

As to `CCc1ccc(N(Cc2cccc(OC)c2)S(=O)(=O)c2cccn3cnnc23)cc1`, the Inhibition with Klebsiella pneumoniae was 14.16%; in the assay on Candida albicans, 4.11%; in the assay with Cryptococcus neoformans, -10.89%.

As to `O=C(Cn1nc2c3sc(N4CCCC4)nc3ncn2c1=O)Nc1ccccc1Cl`, the results for the Inhibition in the assay on Klebsiella pneumoniae, in the assay with Candida albicans and in the assay on Cryptococcus neoformans were 7.88%, 4.36% and -9.84%, respectively.

`Cc1ccc(-c2ccc3nn(Cc4cccc(Br)c4)c(=O)n3n2)cc1C`: the Inhibition is 14.87% in the assay on Klebsiella pneumoniae, 0.19% in the assay with Candida albicans and -18.95% in the assay with Cryptococcus neoformans.

As for `O=c1c2nn(Cc3cccc(F)c3)c(=O)n2ccn1-c1ccccc1`, the Inhibition in the assay with Klebsiella pneumoniae is 3.5%; in the assay on Candida albicans, 1.62%; in the assay on Cryptococcus neoformans it was -10.61%.

For `Cc1cc(C)cc(NC(=O)Cn2nc3ccc(SCc4ccc(Cl)cc4)nn3c2=O)c1`, the Inhibition is reported as -2.52% in the assay with Klebsiella pneumoniae, 46.75% in the assay with Candida albicans and -25.54% in the assay on Cryptococcus neoformans.

With `COC(=O)c1ccc(CN(c2cccc(F)c2)S(=O)(=O)c2ccc3nncn3c2)o1`, the Inhibition with Klebsiella pneumoniae is on record as 8.3%; with Candida albicans it was 2.51%; in the assay with Cryptococcus neoformans it was -7.35%.

Regarding `O=c1n(Cc2cccc(Br)c2)nc2ccc(-c3ccccc3)nn12`, the Inhibition is on record as 10.27% in the assay with Klebsiella pneumoniae, 5.28% with Candida albicans and -13.38% in the assay with Cryptococcus neoformans.

As for `Cc1cc2nn(CC(=O)Nc3cc(F)ccc3C)c(=O)n2c(Nc2ccc(F)cc2)n1`, the Inhibition in the assay on Klebsiella pneumoniae was 8.72%; in the assay on Candida albicans it was 0.87%; in the assay on Cryptococcus neoformans, -4.58%.
